Source: PubChem BioAssay
KCNQ2 enhance – KCNQ2 (rat) channel potentiation; CHO-K1 KCNQ2, FluxOR thallium flux fluorescence; hits give high values; AID 2239; 0.54% of 310,000 active; B-score at 10 µM;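 active = fluorescence ratio B-score at least 3 SD of library B-scores, with initial fluorescence B-score within 3 of them, cut at about 5.3 in these data; same plate scores as AID 2156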;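 note: B-score of peak minus minimum over baseline fluorescence ratio after K+ and Tl+ stimulus; positive B-score means potentiation of KCNQ2 with more thallium influx and brighter signal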
KCNQ2 inh – blocks the rat KCNQ2 potassium channel. 1.1% of 310,000 active. B-score at 10 µM. CHO-K1 KCNQ2, FluxOR thallium flux, 20 min; hits give low values. O88943. AID 2156;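 active = fluorescence ratio B-score at most minus 3 library SDs, with starting brightness B-score within 2 library SDs, cut at about -5.5 in these data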
KCNQ2 block conf – confirmation of rat KCNQ2 potassium channel inhibitors; KCNQ2-expressing cells, thallium flux, inhibition; hits give low values; activity change, negative = inhibition, % at 10 µM; 57% of 1,000 active; shares compounds with KCNQ2 inh;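 note: 0% = vehicle wells and values are ratio percent relative to vehicle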
KCNQ1 spec – KCNQ2 inhibitor that also affects human KCNQ1 channel; shares compounds with KCNQ2 inh; KCNQ1-expressing cells, FluxOR thallium flux fluorescence; hits give low values; activity change, negative = inhibition, % at 10 µM; 15% of 1,000 active; AID 493026;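 active = activity change at least 3 SD of negative controls below their mean in both duplicate wells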;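 note: CHO cells stably transfected with KCNQ1 and depolarized by potassium stimulus; peak minus minimum fluorescence over baseline after thallium addition; 0% = vehicle negative control and -100% = blank without thallium stimulus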
CHO parental ctr – KCNQ2 inhibitor counter-screen hit in parental CHO cells | thallium flux counter-screen; hits give low values | 14% of 1,000 active | activity change, % at 10 µM | shares compounds with KCNQ2 inh | AID 493029;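 note: 0% = vehicle negative controls with stimulus buffer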
KCNQ2 inh confirm – rat KCNQ2 inhibition confirmed by electrophysiology. shares compounds with KCNQ2 inh. 49% of 550 active. KCNQ2-expressing cells, automated patch clamp current. AID 588531. calls only at 10 µM
Kir21 conf inh – confirmation of mouse Kir2.1 potassium channel inhibitors; Tl flux remaining, % of negative control (hits give low values), % at 10 µM; 41% of 2,300 active; shares compounds with KCNQ2 enhance; Kir2.1-expressing cells, FluxOR thallium flux fluorescence; hits give low values;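 active = Primary-screen hit whose thallium flux fell at least 3 control SD below untreated wells in both duplicates, with normal baseline fluorescence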;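 note: 0% = blank wells without stimulus and 100% = stimulated no-compound controls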
Target sequence (P35561 whole entry, looked up): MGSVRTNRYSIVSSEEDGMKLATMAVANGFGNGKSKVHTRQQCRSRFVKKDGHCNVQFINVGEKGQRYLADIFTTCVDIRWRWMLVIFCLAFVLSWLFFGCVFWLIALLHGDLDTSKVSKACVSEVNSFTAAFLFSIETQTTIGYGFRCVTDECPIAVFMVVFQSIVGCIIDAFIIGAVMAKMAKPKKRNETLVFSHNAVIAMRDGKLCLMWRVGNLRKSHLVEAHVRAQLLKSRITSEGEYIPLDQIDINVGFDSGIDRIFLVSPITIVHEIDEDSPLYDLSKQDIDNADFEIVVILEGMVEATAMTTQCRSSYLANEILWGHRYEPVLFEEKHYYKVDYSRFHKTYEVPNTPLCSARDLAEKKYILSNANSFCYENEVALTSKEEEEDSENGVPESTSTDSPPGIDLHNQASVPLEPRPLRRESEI
HEK293 ctr – counter-screen for Kir2.1 inhibitors: effect in parental HEK293 cells; 19% of 2,300 active; FluxOR signal as % of negative control (100 = no effect), % at 10 µM; FluxOR thallium flux fluorescence; 0% = unstimulated blank wells; shares compounds with KCNQ2 enhance;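 active = dye signal at least 3 control SD above or below untreated wells in both duplicates, raw fluorescence within 3, either direction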;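 note: percent is based on the flux ratio of peak minus minimum fluorescence over baseline F0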
Active calls of the source: *; i = inactive; . = not tested or not shown; + = active, no number. Hits are enriched below; roughly 1.6% of the tested compounds scored in any of these assays. Unless noted, the rule behind the calls is not given here.

SMILES | KCNQ2 enhance | KCNQ2 inh | Kir21 conf inh | HEK293 ctr | others
CCOc1cc2c(cc1OCC)-n1cccc1C(c1ccc(C(C)C)cc1)NC2 (configuration not stated) | . | i | . | .
Cc1cccc(-n2c(C)nc3ccc(Cl)cc3c2=O)c1 | . | i | . | .
Brc1ccc2c(c1)C(OC1CN3CCC1CC3)c1ccccc1CS2 (configuration not stated) | . | i | . | .
COc1ccc(Cc2nccc3cc(OC)c(OC)cc23)cc1OC | . | i | 43.0%* | i
Cc1ccc(-c2cc(-c3ccc(C)cc3)[n+](-c3ccc(C(=O)O)cc3)c(-c3ccc(C)cc3)c2)cc1 | 0.83 | i | . | .
O=C(c1cccs1)c1cn(Cc2ccccc2Cl)c2ccccc12 | -7.33 | -7.33* | . | .
Cc1nc2ccccc2c(=O)n1-c1ccccc1[N+](=O)[O-] | 1.1 | i | . | .
CN(C)c1ccc(C2C3C=CC(C3)C2(C#N)C(=O)O)c(Br)c1 (configuration not stated) | . | i | . | .
CCOc1ccc(Cl)cc1CNCCc1ccc(F)cc1 | . | i | 24.0%* | i
O=S(=O)(c1ccccc1)N1CCN2CCCC2C1 (configuration not stated) | . | i | . | .
CCNC(=O)NC(=O)C(C)OC(=O)c1c(C)nn(Cc2ccccc2Cl)c1Cl (configuration not stated) | 0.03 | i | . | .
CNCC(O)c1cc(OCc2ccccc2)c(OCc2ccccc2)cc1F (configuration not stated) | . | i | 40.5%* | 71.5%*
N#Cc1ccccc1Cn1cc(C(=O)c2cccs2)c2ccccc21 | . | i | . | .
CC(=NCCCn1ccnc1)c1c(O)n(C2CCCCC2)c(=O)[nH]c1=O | . | i | . | .
CN1CC(C(=O)c2cccc(C(F)(F)F)c2)C(c2ccc(Cl)cc2)C1 (configuration not stated) | . | i | 41.5%* | 59.0%*
Cc1c2cnn(CC(=O)N3CCC4(CC3)OCCO4)c(=O)c2c(C)n1Cc1ccccc1 | . | i | . | .
CCN(CC)c1ccc(/C=C/[N+](=O)[O-])cc1 | -8.76 | -8.76* | . | . | KCNQ2 block conf=-75.0%*;KCNQ1 spec=-79.5%*;CHO parental ctr=-76.5%*;KCNQ2 inh confirm=i
O=C(COc1ccc(Br)cc1)N1CCN(C2CCCC2)CC1 | . | i | . | .
CN1C(=O)C(=Cc2coc3ccccc3c2=O)C(=O)N(C)C1=O | . | i | . | .
COc1ccc(-[n+]2c(-c3ccccc3)cc(-c3ccc(C)cc3)cc2-c2ccccc2)cc1 | -10.1 | -10.1* | 14.0%* | i | KCNQ2 block conf=-26.0%*;KCNQ1 spec=i;CHO parental ctr=i;KCNQ2 inh confirm=+
CCOc1ccc(-c2cc(C)[n+](CCc3ccc(OC)c(OC)c3)c(-c3ccc(OCC)cc3)c2)cc1 | -5.78 | -5.78* | . | .
COc1ccc(C(=O)NC(=S)N2C[C@H]3C[C@H](C2)c2cccc(=O)n2C3)cc1 | 0.12 | i | . | .
O=C(CN1CCCC1)Nc1ccc(Cl)cc1C(=O)c1ccccc1 | 1.12 | i | . | .
CN(C)C1C(=O)C(C(N)=O)=C(O)C2(O)C(=O)C3=C(O)c4c(O)cccc4C(C)(O)C3C(O)C12 (configuration not stated) | 0.39 | i | . | .
CNC(C(=O)c1ccccc1)C(OC)c1ccc(C)cc1 (configuration not stated) | 0.08 | i | . | .
COc1cccc(C(=O)C2CN(C)CC2c2ccc(Cl)cc2)c1 (configuration not stated) | . | i | 37.5%* | i
O=C(c1cc(C(=O)NCc2ccccc2)c(=O)n(Cc2ccccc2)c1)c1cc(Br)ccc1O | -8.25 | -8.25* | . | . | KCNQ2 block conf=-33.5%*;KCNQ1 spec=-39.0%*;CHO parental ctr=-32.0%*;KCNQ2 inh confirm=i
Clc1ccc(CSC(Cn2ccnc2)c2ccc(Cl)cc2Cl)cc1 (configuration not stated) | . | i | . | .
Clc1ccc(COC(Cn2ccnc2)c2ccc(Cl)cc2Cl)c(Cl)c1 (configuration not stated) | -7.31 | -7.31* | . | . | KCNQ2 block conf=-38.0%*;KCNQ1 spec=-42.0%*;CHO parental ctr=-34.5%*;KCNQ2 inh confirm=i
CCCC1(CCC)C(=O)NC(=NCc2ccccc2)NC1=O | -10.3 | -10.3* | . | . | KCNQ2 block conf=-36.5%*;KCNQ1 spec=i;CHO parental ctr=i;KCNQ2 inh confirm=+
